Assay outcomes from PubChem BioAssay.
HP1b chromo inh: inhibitors of HP1-beta chromodomain binding to methylated histone tails; AID 540317; P83916; hit rate 0.56% among 390,000; AlphaScreen HP1-beta / biotin-H3K9me3 peptide binding; Potency, µM (doses to about 114 µM), inactives show at the top dose activity change, negative = inhibition, usual class: inhibitors; further: potency means the concentration at half of the fitted maximal effect; nearly all actives have a fitted effect of over 70% in size
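Compound inhibition of the preformed complex between 50 nM HP1-beta and 50 nM biotinylated H3K9me3 peptide was read by AlphaScreen. Buffer was PBS pH 7.4 with 0.01% Tween-20. Incubations ran 30 min at room temperature, with 10 ug/mL donor/acceptor beads.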
Six1-Eya2 blk: Six1/Eya2 interaction inhibition; Q15475+O00167; activity change, % (concentration not given with the values); hit rate 0.56% among 360,000; AlphaScreen GST-Six1/His-Eya2 binding, biochemical; hits give low values; in the data active means activity change below about -65%; inconclusive means mostly about -30% to -63%; further: on the % scale 0 is the no-effect control and ±100 the full control effect
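Homogeneous AlphaScreen proximity assay pairing GST-Six1 with His-tagged Eya2 (added as 5X mix: 250 nM and 500 nM) in 50 mM Tris pH 8.0, 300 mM NaCl, 1 mM TCEP. Glutathione donor and nickel acceptor beads; 1 h, 37 °C, dark.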
BAZ2B inh: inhibitors of human BAZ2B bromodomain; Q9UIF8; AlphaScreen BAZ2B-H3K14Ac peptide displacement; Potency, µM (highest dose often 114 µM), for the others: at the highest dose activity change, negative = inhibition, hits mostly inhibitors; hit rate 4.4% among 360,000; AID 504333; further: potency means the concentration at half of the fitted maximal effect; on the % scale 0 is the no-effect control and ±100 the full control effect; nearly all actives have a fitted effect of over 60% in size
Target sequence (Q9UIF8 whole entry, looked up): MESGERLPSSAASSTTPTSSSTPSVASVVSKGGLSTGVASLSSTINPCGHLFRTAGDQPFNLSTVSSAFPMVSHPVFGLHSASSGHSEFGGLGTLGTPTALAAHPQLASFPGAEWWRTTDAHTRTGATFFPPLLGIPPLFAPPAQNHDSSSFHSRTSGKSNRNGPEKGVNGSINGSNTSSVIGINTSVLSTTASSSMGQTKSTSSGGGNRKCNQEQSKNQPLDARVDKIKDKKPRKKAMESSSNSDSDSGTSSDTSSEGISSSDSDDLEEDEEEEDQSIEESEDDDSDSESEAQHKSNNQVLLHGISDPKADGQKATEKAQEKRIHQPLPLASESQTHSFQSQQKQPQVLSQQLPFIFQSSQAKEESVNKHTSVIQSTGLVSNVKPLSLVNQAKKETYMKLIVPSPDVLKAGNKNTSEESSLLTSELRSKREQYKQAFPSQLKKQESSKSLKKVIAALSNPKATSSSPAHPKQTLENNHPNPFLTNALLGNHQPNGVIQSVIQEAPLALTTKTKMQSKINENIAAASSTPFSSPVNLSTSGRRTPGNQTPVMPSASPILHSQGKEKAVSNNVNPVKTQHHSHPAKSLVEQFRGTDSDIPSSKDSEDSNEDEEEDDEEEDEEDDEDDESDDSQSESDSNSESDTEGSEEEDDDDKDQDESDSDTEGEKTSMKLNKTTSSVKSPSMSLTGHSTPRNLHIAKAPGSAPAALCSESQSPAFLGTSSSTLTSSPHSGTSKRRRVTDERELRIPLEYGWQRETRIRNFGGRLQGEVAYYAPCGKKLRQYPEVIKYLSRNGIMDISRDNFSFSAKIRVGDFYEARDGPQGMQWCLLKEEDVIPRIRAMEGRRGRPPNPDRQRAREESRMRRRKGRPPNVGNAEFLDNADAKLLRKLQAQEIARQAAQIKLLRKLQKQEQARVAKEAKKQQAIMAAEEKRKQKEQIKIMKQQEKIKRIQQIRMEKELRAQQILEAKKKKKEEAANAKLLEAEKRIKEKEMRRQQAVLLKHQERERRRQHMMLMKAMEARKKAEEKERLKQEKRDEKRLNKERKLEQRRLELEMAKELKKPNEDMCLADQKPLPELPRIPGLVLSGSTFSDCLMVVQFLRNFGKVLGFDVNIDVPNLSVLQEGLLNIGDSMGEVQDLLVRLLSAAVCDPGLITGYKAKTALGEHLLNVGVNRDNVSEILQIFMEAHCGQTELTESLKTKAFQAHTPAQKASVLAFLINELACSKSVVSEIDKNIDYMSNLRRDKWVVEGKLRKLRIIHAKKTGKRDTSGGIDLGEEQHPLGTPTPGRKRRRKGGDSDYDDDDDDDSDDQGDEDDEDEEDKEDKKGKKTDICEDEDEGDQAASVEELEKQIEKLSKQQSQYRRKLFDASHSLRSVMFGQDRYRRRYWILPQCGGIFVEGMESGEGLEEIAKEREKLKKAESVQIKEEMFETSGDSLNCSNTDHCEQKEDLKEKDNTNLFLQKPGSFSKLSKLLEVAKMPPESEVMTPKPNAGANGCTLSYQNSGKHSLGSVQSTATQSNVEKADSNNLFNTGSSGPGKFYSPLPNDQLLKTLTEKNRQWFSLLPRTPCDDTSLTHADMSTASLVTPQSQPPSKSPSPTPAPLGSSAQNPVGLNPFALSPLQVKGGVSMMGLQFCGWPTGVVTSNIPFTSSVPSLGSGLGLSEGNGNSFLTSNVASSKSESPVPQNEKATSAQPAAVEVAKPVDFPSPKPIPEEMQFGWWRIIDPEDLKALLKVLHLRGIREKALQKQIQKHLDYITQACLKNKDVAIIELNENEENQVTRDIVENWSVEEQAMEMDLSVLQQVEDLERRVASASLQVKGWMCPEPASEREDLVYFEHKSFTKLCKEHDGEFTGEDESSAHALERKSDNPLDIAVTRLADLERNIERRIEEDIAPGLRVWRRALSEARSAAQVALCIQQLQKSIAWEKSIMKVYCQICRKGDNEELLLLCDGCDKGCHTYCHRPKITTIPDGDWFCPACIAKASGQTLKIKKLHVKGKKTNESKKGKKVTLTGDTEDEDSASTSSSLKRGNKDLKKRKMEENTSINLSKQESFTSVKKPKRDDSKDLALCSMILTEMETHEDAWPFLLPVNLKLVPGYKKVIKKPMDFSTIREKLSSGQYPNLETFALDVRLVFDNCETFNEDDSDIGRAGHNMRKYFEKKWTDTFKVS
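AlphaScreen luminescence quantifies BAZ2B engagement of H3K14Ac peptide; the protein and biotinylated peptide are both at 50 nM final, buffer PBS pH 7.4 with 0.01% Tween-20, all steps at room temperature.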
G9a block: blocks human histone lysine methyltransferase G9a | G9a H3K9 monomethylation, AlphaScreen, 2 h | Potency, µM (series often up to 102 µM), for inactives: at the highest dose activity, negative = inhibition, usual class: inhibitors | hit rate 8.8% among 350,000; further: potency means the concentration at half of the fitted maximal effect; on the % scale 0 is the no-effect control and ±100 the full control effect; nearly all actives have a fitted effect of over 75% in size
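AlphaScreen detection with an anti-monomethyl H3K9 antibody quantified product after a 2 h room-temperature reaction containing 500 nM biotinylated H3K9 peptide, 20 µM SAM and 20 nM enzyme, which had been preincubated 15 min with compound.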
CtBP-E1A inh: blocks the CtBP interaction with E1A. AlphaScreen GST-E1A/His-CtBP binding, 1536-well; hits give low values. activity change, % (concentration not given with the values). hit rate 0.49% among 340,000. AID 651724; in the data active means activity change below about -65%; inconclusive means mostly about -30% to -63%; further: on the % scale 0 is the no-effect control and ±100 the full control effect
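AlphaScreen with 125 nM GST-E1A and 125 nM His-CtBP (5X stocks) in Tris pH 8.0, 300 mM NaCl, BSA, Tween 20, TCEP. Compounds preincubated 2 h at 37 deg C, then glutathione donor/nickel acceptor beads added for 1 h at 37 deg C in dark.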
JMJD2A Tudor inh: inhibitors of human JMJD2A Tudor domain. O75164. AlphaScreen JMJD2A-Tudor / H3K4me3 peptide binding. Potency, µM (doses to about 114 µM), without a hit: at the highest dose activity change, negative = inhibition, actives largely listed as inhibitors. hit rate 4.4% among 390,000; further: potency means the concentration at half of the fitted maximal effect; on the % scale 0 is the no-effect control and ±100 the full control effect; nearly all actives have a fitted effect of over 50% in size
The depositor's hits bear a star; ? = inconclusive; / = not tested or not shown; ! = a repeat was not active; [ ] = another dose, or the depositor's remark. Rows were chosen to be rich in hits. Some 10% of all compounds tested hit in one or more screens of this group. Unless noted, the call rests on the fitted dose curve; in most records, active means well fitted inhibition curve with a large enough effect; inconclusive means small, poorly fitted or top-dose-only effect; inactive means no such curve, though single readings can be large or run the other way.

SMILES	HP1b chromo inh	Six1-Eya2 blk	BAZ2B inh	G9a block	CtBP-E1A inh	JMJD2A Tudor inh
Cc1cccc(C)c1NC(=O)CCCN1CC(C)OC(C)C1 (stereo not drawn)	49.1%	5.6	10.7%	-5.8%	5.0	2.3%[11.4 µM]
CCCn1c(=O)c2sccc2n2c(CCCC(=O)N3CCN(c4ccc(OC)cc4)CC3)nnc12	23.2%	/	?	?	/	-13.9%
Cn1c(N2CCN(c3ccccn3)CC2)nc2c1c(=O)n(Cc1ccc(Cl)cc1)c(=O)n2C	-10.8%	-5.3	?	39.8µM*	0.3	?
O=S(=O)(NCC(c1ccc2c(c1)OCO2)N1CCOCC1)c1ccc(Br)cc1 (stereo not drawn)	28.9%	-2.5	0.2%	-13.0%	7.1	-6.2%
NCCCCNCCCN	37.9%	1.3	6.7%	10.6µM*!	5.2	-1.4%
CCCCNc1c(-c2ccc(SC(C)CC)c(OC)c2)nc2ccc(C)cn12 (stereo not drawn)	7.1%	-9.5	50.1µM*	-4.7%[2.33 µM]	-10.8	?
COc1cccc2c1ncc1c(-c3ccc(C)cc3)nn(-c3cccc([N+](=O)[O-])c3)c12	56.1%	/	2.4%	52.9%[59 µM]	/	-18.2%
CCCOc1ccc(C(=O)Nc2nonc2-c2ccc(OCC)cc2)cc1	16.0%	/	-0.9%	-16.6%[59 µM]	/	-15.1%
CC(C)c1cc[n+](-c2nc([O-])sc2C=O)cc1	19.8%	-11.4	79.4µM*	?	-9.3	35.5µM*
CCOC(=O)C1=CN2CCC[C@H]2CC1=O	20.2%	0.0	/	/	-0.9	-9.7%
Cc1[nH]n(-c2ccccc2)c(=O)c1C(=O)c1ccc([N+](=O)[O-])cc1	45.9%	-0.8	-14.6%	50.1µM*	5.3	-1.4%
CCOc1ccc(-c2cc3c(=O)n(CC(=O)NCc4ccc(Cl)cc4)ccn3n2)cc1	9.3%	/	-4.0%	4.7%[59 µM]	/	-14.2%
CCCCCC(=O)Nc1cc(S(=O)(=O)N2CCOCC2)ccc1N1CCCC1	21.6%	3.3	-10.0%	28.2µM*	17.9	0.7%
COc1cc(S(=O)(=O)N2CCOCC2)ccc1NC(=O)CSc1nnc(N)s1	42.8%	-2.4	2.6%	44.7µM*	1.2	5.1%
O=C(NNC(=O)c1cc2ccccc2o1)c1ccc(F)cc1	25.4%	6.9	-3.5%	-7.8%[0.501 µM]	-2.8	-6.2%
CC(=O)c1c(C)[nH]c(C(=O)NC2=NCCS2)c1C	31.5%	-5.0	50.1µM*	12.8%[12.7 µM]	-7.1	-6.9%[57.1 µM]
Cn1c2cc(C(=O)O)sc2c2cnn(Cc3ccccc3F)c(=O)c21	/	/	/	/	/	-24.7%
Fc1ccc(CCNc2ncnc3nc[nH]c23)cc1	26.9%	/	/	/	/	-9.9%
COc1ccc(S(=O)(=O)N(CC(=O)Nc2cccnc2)c2ccc(Cl)cc2)cc1	-8.5%	/	-9.3%	-36.6%[59 µM]	/	-25.3%
O=C(CSc1nc2ncccc2o1)Nc1cccc(C(F)(F)F)c1	16.6%	/	-2.9%	-4.8%[59 µM]	/	-4.3%
CCc1nnc(NC(=O)COc2ccc3c(c2)OCO3)s1	-29.7%	2.2	4.0%	44.7µM*	-5.4	-7.9%
Nc1nc(-c2ccc3ccccc3c2)cs1	-35.8%	-7.5	?	50.1µM*	-4.1	-35.8%
CCN(CC)CCN(C(=O)c1ccc(C(=O)c2ccccc2)cc1)c1nc2ccc(OC)cc2s1	-0.1%	-15.0	?	44.7µM*	-6.3	?
N#Cc1nc(-c2ccc(COc3ccccc3)o2)oc1N1CCCCC1	?	/	5.01µM*	4.47µM*	/	?
COc1ccc(-c2cn3cc(C(F)(F)F)cc(Cl)c3n2)cc1	80.1%	0.5	11.2%	49.6%[12.7 µM]	-1.7	47.1%
